Compounds with a hit are over-represented: about 8.1% of the library has one in this group of screens.
NOMO-1 viab: STK33 inhibitor candidate reducing NOMO-1 cell viability | actives 7.5% (n = 37,000) | AID 2330 | NOMO-1 AML viability, CellTiter-Glo luminescence, 72 h | inhibition, % (no concentration beside the values); in the data active = inhibition above about 80%
Hedgehog inh: blocks Sonic Hedgehog signaling; actives 2.1% (n = 22,000); AID 2313; Shh-LIGHT2 Gli-luciferase reporter, 30 h; inhibition, % (concentration not given with the values);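 active = mean inhibition across valid replicates above about 65%, limit read from the data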;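 note: pathway switched on by Shh-conditioned medium diluted 1 in 25 in low serum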
MITF inh: blocks MITF activity; TRPM1 promoter luciferase, luminescence, 24 h; inhibition, % (test concentration not listed); actives 0.28% (n = 37,000); in the data active = inhibition above about 85%;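 note: human melanocyte line stably carrying TRPM1 promoter luciferase reporter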
* marks the source's active call; other numbers are inactive results; nt = no result shown.

SMILES	NOMO-1 viab	Hedgehog inh	MITF inh
COc1ccc(-c2cc(C(F)(F)F)nc(SCC(=O)Nc3ccc4c(c3)CCC4)n2)cc1OC	71.0	nt	-9.1
COc1ccc(NC(=O)N(C)C[C@H]2OCCCC[C@@H](C)Oc3ccc(NS(=O)(=O)c4ccc(F)cc4)cc3C(=O)N([C@H](C)CO)C[C@@H]2C)cc1	25.2	-4.2	-28.5
COc1ccccc1C(=O)Oc1c(CN2CCOCC2)cc(Cl)c2cccnc12	109.0*	nt	46.2
C[C@@H]1CN([C@H](C)CO)C(=O)c2cccc(NC(=O)c3ccncc3)c2O[C@@H]1CN(C)Cc1ccc(C(=O)Nc2ccccc2N)cc1	127.9*	nt	26.8
CN(CCCC(=O)O)c1nc(-c2ccc(F)cc2)cs1	18.5	nt	-39.4
C[C@H]1CN([C@@H](C)CO)C(=O)c2cc(NS(=O)(=O)c3ccc(F)cc3)ccc2O[C@@H]1CN(C)Cc1ccc(C(=O)Nc2ccccc2N)cc1	7.0	nt	-2.9
COc1ccc(CN(C)C[C@@H]2OCCCC[C@@H](C)Oc3ccc(NC(=O)Nc4ccc(OC)cc4)cc3C(=O)N([C@H](C)CO)C[C@@H]2C)cc1	22.4	35.5	7.3
O=C(NCC1CCCO1)C1CC(c2ccccc2O)=NO1 (stereo not given)	-3.0	nt	2.6
O=C1NC(=O)C2(COC(c3ccccc3)OC2)S1 (stereo not given)	24.5	-32.6	-6.5
O=C(COc1cccc2ccccc12)Nc1cccc(C(=O)O)c1	1.9	nt	1.9
Cc1cc2nn(-c3ccc(F)cc3)nc2cc1NC(=O)COc1ccc(Br)cc1	0.5	nt	-27.2
Cc1ccc(C(=O)c2oc3ccccc3c2NC(=O)c2cc3ccccc3oc2=O)cc1F	112.2*	nt	-12.7
C[C@H](CO)N1C[C@H](C)[C@H](CN(C)S(=O)(=O)c2ccc(F)cc2)Oc2c(NC(=O)Nc3ccccc3)cccc2C1=O	16.9	99.6*	-14.1
Cn1c(SCC(=O)Nc2ccc(Cl)cc2)nnc1-c1ccc(Br)cc1	25.2	nt	3.4
O=C1CC(c2ccccc2)C(=O)N1c1cc(Cl)cc(Cl)c1 (stereo not given)	-3.4	-24.0	-13.5
C1=CN(c2ccccc2)C(C=NCc2ccccc2)=CS1	69.1	-8.7	-6.1
CCOc1ccc(C(=O)c2oc3ccccc3c2NC(=O)c2cc3ccccc3oc2=O)cc1	24.4	nt	-24.0
O=C1c2ccccc2NC(c2ccccc2)N1N=C1CCCCCC1 (stereo not given)	14.9	-43.5	-19.4
CCC(=O)OCC(=O)[C@@]1(OC(=O)CC)[C@@H](C)CC2C3CCC4=CC(=O)C=C[C@]4(C)C3(F)[C@@H](O)C[C@@]21C (stereo not given in full)	-0.1	24.6	-19.4
c1ccc(-c2cnc3nonc3n2)cc1	114.5*	82.4*	79.8
Cc1ccc(NC(=O)CSc2n[nH]c(CC(C)C)n2)cc1	8.2	nt	-6.3
CCc1cc(C(=O)OC)c(NC(=O)c2cc(-c3ccccn3)nc3ccc(Cl)cc23)s1	-15.8	nt	28.1
CC(=O)c1c(C)oc(NC(=O)Cn2cnc3ccccc3c2=O)c1C#N	27.8	nt	-20.6
CCCCN1C(=O)C(O)(CC(=O)c2ccccn2)c2ccccc21 (stereo not given)	125.4*	nt	-2.8
CC1CCC(C(C)C)C(NC(=O)c2cccc3ccccc23)C1 (stereo not given)	81.8*	5.7	-8.0
SMILES	NOMO-1 viab	Hedgehog inh	MITF inh
C[C@@H]1O[C@@H](O[C@H]2[C@H](O)[C@@H](O)[C@H](O[C@H]3[C@H](O[C@H]4CC[C@@]5(C)C(=CC[C@H]6C7C[C@@H]8O[C@]9(CC[C@@](C)(CO[C@@H]%10O[C@H](CO)[C@@H](O)[C@H](O)[C@H]%10O)O9)[C@H](C)C8[C@@]7(C)CCC65)C4)O[C@H](CO)[C@@H](O)[C@@H]3O)O[C@@H]2CO)[C@H](O)[C@H](O)[C@H]1O (stereo not given in full)	nt	97.2*	nt
C[C@H](CO)N1C[C@H](C)[C@@H](CN(C)Cc2ccc(C(=O)Nc3ccccc3N)cc2)Oc2c(NC(=O)c3cnccn3)cccc2C1=O	118.1*	nt	15.9
C[C@@H]1CN([C@H](C)CO)C(=O)Cc2cc(NC(=O)Cc3cn(C)c4ccccc34)ccc2O[C@H]1CN(C)C(=O)Nc1ccc(C(F)(F)F)cc1	25.3	83.4*	21.9
COc1ccc(CN(C)C[C@H]2Oc3c(NC(=O)Nc4ccc(C(F)(F)F)cc4)cccc3C(=O)N([C@@H](C)CO)C[C@H]2C)cc1	49.9	-29.7	-2.6
COc1cc2nc(N3CCN(C(=O)C4COc5ccccc5O4)CC3)nc(N)c2cc1OC (stereo not given)	-2.3	28.1	0.3
CC(C)NC(=O)N(C)C[C@@H]1Oc2c(NC(=O)CCCCCC(=O)Nc3ccccc3N)cccc2C(=O)N([C@H](C)CO)C[C@H]1C	6.6	nt	-24.8
CN1Cc2cc3c(cc2CCC(=O)c2cc4c(cc2C1)OCO4)OCO3	17.4	-6.0	5.1
COc1ccc(/C=C2\CC/C(=C\c3ccc(C)cc3)C2=O)cc1	10.8	nt	-6.7
Cc1cc(C)n(Cc2ccccc2)c(=O)c1C#N	-11.8	nt	-2.0
C[C@H]1CN([C@@H](C)CO)C(=O)c2cccc(NC(=O)c3ccc(-c4nccs4)cc3)c2O[C@@H]1CN(C)S(=O)(=O)c1ccccc1	25.8	20.6	2.9
C[C@@H]1CN([C@H](C)CO)C(=O)Cc2cc(NC(=O)Cc3cn(C)c4ccccc34)ccc2O[C@@H]1CN(C)Cc1ccc(-c2ccccc2)cc1	110.2*	1.5	26.3
C[C@@H]1O[C@@H](O[C@H]2[C@H](O[C@H]3[C@H](O)[C@@H](C(=O)O)O[C@@H](O[C@H]4CC[C@@]5(C)C(CC[C@]6(C)C5CC[C@]57OC[C@@]8(CCC(C)(C)CC85)[C@H](O)C[C@]76C)C4(C)C)[C@@H]3O[C@@H]3O[C@H](CO)[C@@H](O[C@@H]4OC[C@@H](O)[C@H](O)[C@H]4O)[C@H](O)[C@H]3O)O[C@H](CO)[C@H](O)[C@@H]2O)[C@H](O)[C@H](O)[C@H]1O (stereo not given in full)	58.3	42.3	-15.2
C[C@H]1CN([C@@H](C)CO)C(=O)c2cccc(NC(=O)c3cnccn3)c2O[C@H]1CN(C)Cc1ccc(C(=O)Nc2ccccc2N)cc1	129.1*	nt	28.2
COC(=O)c1c(C)oc2ccc(N(C(=O)c3ccncc3)S(=O)(=O)c3ccc(OC)cc3)cc12	111.5*	nt	56.1
C[C@@H]1CN([C@@H](C)CO)C(=O)Cc2cc(NC(=O)Nc3ccc(C(F)(F)F)cc3)ccc2O[C@@H]1CN(C)S(=O)(=O)c1ccccc1	112.1*	-43.4	44.1
COc1cc(F)ccc1S(=O)(=O)NC1CC(C)(C)NC(C)(C)C1	12.9	nt	-0.1
C[C@@H]1CN([C@@H](C)CO)C(=O)c2cc(N(C)C)ccc2O[C@H]1CN(C)Cc1ccc(Oc2ccccc2)cc1	43.7	1.2	1.8
O=C1c2ccccc2-c2c(NCCc3ccccc3)c(=O)[nH]c3cccc1c23	115.0*	45.4	30.5
C[C@H]1CN([C@@H](C)CO)C(=O)c2cccc(NC(=O)CCCCCC(=O)Nc3ccccc3N)c2O[C@@H]1CN(C)S(=O)(=O)c1ccc(Cl)cc1	102.9*	nt	-2.9
Cc1ccc2nc(NCCCO)[nH]c2c1	26.0	nt	-4.6
O=C(CNC(=O)c1ccc([N+](=O)[O-])cc1)Nc1cccc(C(F)(F)F)c1	-7.4	nt	13.2
CCOC(=S)Nc1ccc(I)cc1	35.8	-121.4	3.4
CCN(CC)c1c(C#N)c(SCC(=O)c2cccs2)cc2c1CCCC2	44.8	80.8*	8.2
Cc1ccc(NC(=O)Cn2nc(-c3ccc(C)c(S(=O)(=O)N(C)C)c3)c3ccccc3c2=O)cc1	-0.3	nt	2.5
CC(C)Nc1nc(Oc2ccc(=O)[nH]n2)nc(N(C)C)n1	8.0	nt	6.6
C[C@@H]1CN([C@@H](C)CO)C(=O)c2cccc(NC(=O)C3CCCCC3)c2O[C@@H]1CN(C)Cc1ccc(C(=O)Nc2ccccc2N)cc1	126.6*	nt	31.8
